About 83,000 compounds went through this panel and 20% of them were active in at least one assay; those are over-represented in the sample as a whole.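 Note: values are percent growth. 100 is the growth of untreated cells, values between 100 and 0 indicate rising inhibition; between -100 and 0 indicates cell death.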 Values without a mark were called inactive. Activity calls are given as the source filed them. Rule for the calls: active = growth percent below 10; inactive = the rest.
Tests used:
Experiment in all cases: NCI-60 one-dose screen, 48 h (100 = growth as untreated, 0 = no growth, -100 = all killed)
Conditions in all cases: 10 µM unless noted
DU-145 prostate = system: DU-145 prostate
K-562 leukemia = system: K-562 leukemia
MALME-3M melanoma = system: MALME-3M melanoma
MDA-MB-231 breast = system: MDA-MB-231 breast
RXF 393 renal = system: RXF 393 renal
SF-268 CNS = system: SF-268 CNS
SF-295 CNS = system: SF-295 CNS
SF-539 CNS = system: SF-539 CNS
UACC-257 melanoma = system: UACC-257 melanoma

Compound | growth (DU-145 prostate) | growth (K-562 leukemia) | growth (MALME-3M melanoma) | growth (MDA-MB-231 breast) | growth (RXF 393 renal) | growth (SF-268 CNS) | growth (SF-295 CNS) | growth (SF-539 CNS) | growth (UACC-257 melanoma)
CN(C)c1ccc(-n2nc3ccccc3n2)cc1 | 101% | 70.1% | 117% | 85.4% | 98.9% | 127% | 82.7% | 86.1% | 101%
Cc1cc(C)c(C(=O)c2cccs2)c(C)c1 | 111% | 98.4% | 110% | 107% | 110% | 104% | 122% | 106% | 99.3%
N#CC(C#N)C(C#N)C#N | 112% | 105% | 114% | 108% | 110% | 104% | 102% | 105% | 85.7%
COC(=O)c1cc2oc(/C=N\NC(=O)c3cc4oc(C)c(C)c4[nH]3)cc2[nH]1 | 147% | 84.1% | 82.5% | 107% | 101% | 106% | 84.2% | 101% | 114%
CCOC1Oc2ccccc2C(=O)/C1=N/c1nccs1 (stereo not given) | 101% | 84.9% | 51.9% | 78.1% | 102% | 76.9% | 93.5% | 93.9% | 112%
CCSc1nc(-c2cccs2)n2nc(-c3ccco3)cc2n1 | 113% | 100% | 107% | 91.6% | 107% | 102% | 99.4% | 100% | 103%
COc1cc(/C=C2\SC(N3CCCCC3)=NC2=O)ccc1OCCCCCCOc1ccc(/C=C2\SC(N3CCCCC3)=NC2=O)cc1OC | -7% (active) | 3.85% (active) | 5.59% (active) | 20.9% | -44.3% (active) | -1.61% (active) | 4.37% (active) | -1.19% (active) | -0.986% (active)
O=C(O)CCC(=O)OC[C@@H](NC(=O)C(Cl)Cl)[C@H](O)c1ccc([N+](=O)[O-])cc1 | 110% | 98.6% | 96% | 103% | 104% | 109% | 101% | 100% | 104%
O=c1oc2c(cc1-c1ccc([N+](=O)[O-])cc1)C(O)Oc1ccccc1-2 (stereo not given) | 142% | 76.8% | 77.6% | 114% | 49.1% | 94.7% | 67.9% | 93.8% | 89.3%
Nc1nc(Nc2ccccc2SSc2ccccc2Nc2nc(N)nc(-c3cccc(Cl)c3)n2)nc(-c2cccc(Cl)c2)n1 | 97% | 81.9% | 104% | 74.8% | 106% | 99.9% | 79.2% | 99.6% | 112%
COC(=O)N/N=C/c1coc2ccc(Cl)cc2c1=O | 106% | 86.9% | 75.7% | 71.3% | 66.6% | 85.5% | 93.6% | 99.8% | 111%
COc1ccc2[nH]c(=O)c(CNc3ccc(Nc4nccc(-c5ccc(Cl)cc5)n4)cc3)cc2c1 | 84.8% | 68.6% | 97.7% | 84.9% | 101% | 71.9% | 110% | 104% | –
Cc1c2oc3c(C)ccc(C(=O)OC(C)C4NC(=O)C(C(C)C)N(C)C(=O)CN(C)C(=O)C5CCCN5C(=O)C(C(C)C)NC4=O)c3nc-2c(C(=O)OC(C)C2NC(=O)C(C(C)C)N(C)C(=O)CN(C)C(=O)C3CCCN3C(=O)C(C(C)C)NC2=O)c(N)c1=O (stereo not given) | 11.4% | 5.53% (active) | -37.6% (active) | 3.61% (active) | -78.5% (active) | -5.9% (active) | -9.17% (active) | -11.4% (active) | –
